From PubChem BioAssay (NCI)
This is part of a sample that, as a whole, favours compounds with a hit. Of some 83,000 tested, about 20% had one in any assay.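 Testing used 96-well plates and a 48-hour single-concentration exposure. Example: -40 means 40% of the starting cells died.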 Activity calls are given as the source filed them. Rule for the calls: active = growth percent below 10; inactive = the rest.

What follows are molecules tested on MDA-MB-468 breast (assay: NCI-60 one-dose screen, 48 h (100 = growth as untreated, 0 = no growth, -100 = all killed)). Details: 10 µM unless noted.

Question: Which growth does the source give for `COc1ccc(C(=O)Nc2ccc3nc(N4CCCCC4)cc(C)c3c2)cc1OC` here?
Answer: 73.6% (inactive)

Question: How did the growth turn out when `O=C(NCCOCCOCCOCCNC(=O)c1cc2c(o1)C(=O)c1ccccc1C2=O)NC12CC3CC(CC(C3)C1)C2` was run?
Answer: -33.8% (active)

Question: With `O=C(Nc1ncc(Cc2ccccc2)s1)c1ccc2c(c1)OCCO2` as the molecule, how does the growth read?
Answer: 28.2% (inactive)

Question: `CCN(CC)C(=S)SCCO` was tested. Which growth did it give?
Answer: 94.6% (inactive)

Question: `CS(=O)(=O)c1ccc(/C(=N/N=C(N)N)c2ccc(Cl)cc2)cc1` was tested. Which growth did it give?
Answer: 68.5% (inactive)

Question: For `Cc1nc2c(ccc3ccccc32)s1`, which growth is on record?
Answer: 109% (inactive)

Question: For `CO[C@@H](C)Cn1c(=O)n(C)c2cnc3ccc(-c4cncc(C(C)(C)O)c4)cc3c21`, which growth is on record?
Answer: -45.9% (active)

Question: How did the growth turn out when `N#Cc1c(-c2ccccc2)nc(SCc2nnc(-c3ccc(Cl)cc3)o2)[nH]c1=O` was run?
Answer: 103% (inactive)

Question: How did the growth turn out when `COc1ccc(/C=C(\C#N)n2nnc3cc(F)c(F)cc32)c(OC)c1OC` was run?
Answer: 35.3% (inactive)

Question: With `COc1ccc(C2c3sc4c(C)cccc4c3Oc3nc(CC(=O)Nc4ccccc4)[nH]c(=O)c32)cc1` (configuration not stated) as the molecule, how does the growth read?
Answer: 18.6% (inactive)

Question: For `CCSc1nc(Cl)c(C#N)c(-c2ccc(F)cc2)n1`, which growth is on record?
Answer: 84.2% (inactive)

Question: For `O=C(Nc1cccc(-n2cc(-c3ccncc3)c(-c3ccc(O)c(Cl)c3)n2)c1)Nc1ccc(Cl)c(Cl)c1`, which growth is on record?
Answer: 27.3% (inactive)

Question: Which growth does the source give for `COc1ccc(-c2ccc(-c3ccc(C(=N)N)cn3)s2)cc1` here?
Answer: 72.6% (inactive)

Question: Which growth does the source give for `CCOc1nc(-c2ccco2)n2nc(-c3ccco3)cc2n1` here?
Answer: -5.05% (active)

Question: Which growth does the source give for `COc1ccc2cn3c4ccc(O)cc4[nH]c(=O)c3c2c1` here?
Answer: -11.9% (active)

Question: With `CCN1C(=O)N(CC)C2C1NN=c1s/c(=C\c3ccc(OC)cc3)c(=O)n12` (configuration not stated) as the molecule, how does the growth read?
Answer: -0.192% (active)

Question: `O=P([O-])(O)OP(=O)([O-])O.[NH-][C@H]1CCCC[C@@H]1[NH-].[OH-].[OH-].[Pt+4]` was tested. Which growth did it give?
Answer: 102% (inactive)

Question: How did the growth turn out when `BrCc1cccc(C[P+](c2ccccc2)(c2ccccc2)c2ccccc2)c1` was run?
Answer: -12.4% (active)

Question: With `CCc1ccc(Nc2cc(C)c3ccc(O)cc3n2)cc1` as the molecule, how does the growth read?
Answer: -11.2% (active)

Question: Which growth does the source give for `CCc1cccc2c3c(sc12)C(c1ccc(Cl)cc1)C(C#N)=C(/N=C/c1ccc(Cl)cc1)O3` (configuration not stated) here?
Answer: -16.3% (active)

Question: With `C=CCn1c(SCC(=O)Nc2ccc(C(=O)/C=C/c3ccc(C)cc3)cc2)nnc1-c1c[nH]c2ccccc12` as the molecule, how does the growth read?
Answer: 85.3% (inactive)

Question: `COc1ccc(NC(=O)c2cc3ccccc3nc2Nc2cc(OC)c(OC)c(OC)c2)cc1` was tested. Which growth did it give?
Answer: 75.2% (inactive)

Question: With `Cc1cc(I)nc2ccccc12` as the molecule, how does the growth read?
Answer: 109% (inactive)

Question: For `COc1ccc2c(c1)Oc1nc(N)c(C#N)c(N)c1C2Sc1ccc(C)cc1` (configuration not stated), which growth is on record?
Answer: -45.8% (active)

Question: Which growth does the source give for `O=[N+]([O-])c1cccc(-c2nc3cc4nc5ccccc5[nH]c4cc3n2)c1` here?
Answer: 95.5% (inactive)

Question: Which growth does the source give for `CCN(c1ccccc1)S(=O)(=O)c1cc([N+](=O)[O-])ccc1Cl` here?
Answer: -4.6% (active)

Question: How did the growth turn out when `CN1CCN(c2nc(-c3cccnc3)nc3sc4c(c23)CCCCCC4)CC1` was run?
Answer: 94.2% (inactive)
